Reference: the supplement of paper PMC11732987, “Enantioselective OTUD7B fragment discovery through chemoproteomics screening and high-throughput optimisation” (Communications Chemistry, 2025)

Legend:
Test in all cases: log2 ratio of Biotin-Ahx-Ub-VS probe labelling (fragment/DMSO); higher = less target engagement (more negative = stronger competition), active = hit call of the paper (q ≤ 0.05, log2 ratio ≤ -1)
Conditions in all cases: compound concentration: 200 uM; treatment time: 3 h
USP42 = biological target: T1, USP42 (UniProt Q9H9J4)
T1 sequence (whole entry): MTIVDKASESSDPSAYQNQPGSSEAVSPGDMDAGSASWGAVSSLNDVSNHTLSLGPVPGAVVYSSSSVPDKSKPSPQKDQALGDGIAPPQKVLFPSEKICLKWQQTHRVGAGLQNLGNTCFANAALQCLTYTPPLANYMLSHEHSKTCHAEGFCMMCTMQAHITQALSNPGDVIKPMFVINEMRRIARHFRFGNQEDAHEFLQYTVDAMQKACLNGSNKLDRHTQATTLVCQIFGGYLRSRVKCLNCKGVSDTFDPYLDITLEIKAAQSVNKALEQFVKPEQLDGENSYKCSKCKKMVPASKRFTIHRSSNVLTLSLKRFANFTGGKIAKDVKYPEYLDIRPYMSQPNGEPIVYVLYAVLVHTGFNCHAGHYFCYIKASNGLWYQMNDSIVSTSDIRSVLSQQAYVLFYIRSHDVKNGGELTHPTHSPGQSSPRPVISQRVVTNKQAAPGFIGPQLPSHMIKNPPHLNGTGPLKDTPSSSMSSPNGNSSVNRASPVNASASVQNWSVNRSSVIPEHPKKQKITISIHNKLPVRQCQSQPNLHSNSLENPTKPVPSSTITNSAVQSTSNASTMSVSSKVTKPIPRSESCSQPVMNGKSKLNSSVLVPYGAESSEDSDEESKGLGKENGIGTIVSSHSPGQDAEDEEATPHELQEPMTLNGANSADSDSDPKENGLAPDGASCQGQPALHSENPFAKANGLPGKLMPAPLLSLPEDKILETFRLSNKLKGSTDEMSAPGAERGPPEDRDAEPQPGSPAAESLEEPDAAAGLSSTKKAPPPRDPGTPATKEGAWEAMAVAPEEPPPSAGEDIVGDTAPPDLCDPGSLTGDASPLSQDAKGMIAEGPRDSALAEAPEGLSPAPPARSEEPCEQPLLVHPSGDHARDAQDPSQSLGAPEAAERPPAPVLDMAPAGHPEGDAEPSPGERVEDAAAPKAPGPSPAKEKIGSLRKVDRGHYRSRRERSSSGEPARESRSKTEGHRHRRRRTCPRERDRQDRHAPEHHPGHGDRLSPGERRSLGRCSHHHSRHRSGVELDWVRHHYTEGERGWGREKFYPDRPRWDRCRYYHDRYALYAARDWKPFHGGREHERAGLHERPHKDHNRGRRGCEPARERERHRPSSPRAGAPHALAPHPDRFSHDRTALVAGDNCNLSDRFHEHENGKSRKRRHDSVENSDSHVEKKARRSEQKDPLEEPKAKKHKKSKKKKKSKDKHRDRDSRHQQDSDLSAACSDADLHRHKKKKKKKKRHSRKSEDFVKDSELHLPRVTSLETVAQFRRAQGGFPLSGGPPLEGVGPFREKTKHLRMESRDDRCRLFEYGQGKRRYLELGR
How it was run: (§1)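 HEK293T lysate (495 µg per sample, in Tris/CHAPS/IGEPAL buffer with protease inhibitors) was treated in triplicate with fragment at 200 µM or with DMSO for 3 h. It was then treated with Biotin-Ahx-Ub-VS (0.5 µM final) for 1 h. Labelled DUBs were NeutrAvidin-enriched, digested with LysC and trypsin, and run by diaPASEF LC-MS/MS. Spectronaut label-free quantities were global-median-normalised. Values are average log2 ratios fragment/DMSO by unpaired t-test, using proteins with ≥2 unique peptides.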

USP46 = USP46 (UniProt P62068)
Chain of USP46 (P62068 whole entry): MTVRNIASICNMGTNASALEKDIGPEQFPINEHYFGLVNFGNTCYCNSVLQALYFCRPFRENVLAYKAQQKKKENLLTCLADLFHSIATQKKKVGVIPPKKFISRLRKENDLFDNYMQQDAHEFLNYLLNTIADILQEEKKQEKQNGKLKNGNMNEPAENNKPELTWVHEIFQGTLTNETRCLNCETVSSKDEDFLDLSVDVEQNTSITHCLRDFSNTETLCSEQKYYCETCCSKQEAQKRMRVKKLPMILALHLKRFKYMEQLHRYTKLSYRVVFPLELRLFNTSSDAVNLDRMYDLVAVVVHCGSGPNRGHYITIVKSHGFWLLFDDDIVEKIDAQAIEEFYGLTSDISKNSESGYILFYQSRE
How it was run: as §1

USP47 = biological target: T2, USP47 (UniProt Q96K76)
T2 sequence (whole entry): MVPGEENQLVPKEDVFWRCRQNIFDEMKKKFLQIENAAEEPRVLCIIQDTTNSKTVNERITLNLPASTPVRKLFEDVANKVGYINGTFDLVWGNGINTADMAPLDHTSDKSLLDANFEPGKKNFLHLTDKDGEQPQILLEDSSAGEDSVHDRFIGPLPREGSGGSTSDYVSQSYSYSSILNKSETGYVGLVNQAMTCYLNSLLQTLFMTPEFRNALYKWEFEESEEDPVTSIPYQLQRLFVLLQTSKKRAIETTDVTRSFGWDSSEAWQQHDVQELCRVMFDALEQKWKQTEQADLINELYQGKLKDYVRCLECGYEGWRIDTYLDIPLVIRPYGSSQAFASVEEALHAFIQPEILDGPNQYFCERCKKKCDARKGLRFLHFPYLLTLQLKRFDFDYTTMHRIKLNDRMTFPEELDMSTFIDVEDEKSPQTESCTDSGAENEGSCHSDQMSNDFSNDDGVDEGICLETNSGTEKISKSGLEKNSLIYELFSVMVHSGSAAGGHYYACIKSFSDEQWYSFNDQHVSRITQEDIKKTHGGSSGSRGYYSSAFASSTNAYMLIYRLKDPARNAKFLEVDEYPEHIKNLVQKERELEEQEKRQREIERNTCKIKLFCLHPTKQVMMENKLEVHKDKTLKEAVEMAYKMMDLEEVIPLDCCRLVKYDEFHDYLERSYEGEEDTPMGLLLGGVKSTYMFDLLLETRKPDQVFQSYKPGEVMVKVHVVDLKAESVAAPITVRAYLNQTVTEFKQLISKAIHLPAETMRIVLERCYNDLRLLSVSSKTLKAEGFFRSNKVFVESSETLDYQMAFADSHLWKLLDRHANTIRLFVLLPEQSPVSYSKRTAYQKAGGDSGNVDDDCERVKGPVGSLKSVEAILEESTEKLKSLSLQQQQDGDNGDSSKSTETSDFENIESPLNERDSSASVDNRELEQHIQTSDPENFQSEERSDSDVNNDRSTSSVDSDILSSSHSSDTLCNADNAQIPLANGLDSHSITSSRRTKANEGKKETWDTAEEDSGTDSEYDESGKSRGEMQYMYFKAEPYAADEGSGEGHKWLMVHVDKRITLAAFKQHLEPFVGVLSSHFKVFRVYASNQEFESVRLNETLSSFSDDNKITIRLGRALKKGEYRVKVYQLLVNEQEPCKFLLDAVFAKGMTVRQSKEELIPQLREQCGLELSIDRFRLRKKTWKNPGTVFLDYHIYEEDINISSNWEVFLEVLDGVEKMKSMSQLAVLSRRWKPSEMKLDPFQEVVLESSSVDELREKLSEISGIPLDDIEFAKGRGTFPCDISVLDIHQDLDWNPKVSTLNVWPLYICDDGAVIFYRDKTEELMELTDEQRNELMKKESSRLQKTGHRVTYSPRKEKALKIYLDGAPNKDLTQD
How it was run: as §1

USP48 = biological target: T3, USP48 (UniProt Q86UV5)
T3 sequence (whole entry): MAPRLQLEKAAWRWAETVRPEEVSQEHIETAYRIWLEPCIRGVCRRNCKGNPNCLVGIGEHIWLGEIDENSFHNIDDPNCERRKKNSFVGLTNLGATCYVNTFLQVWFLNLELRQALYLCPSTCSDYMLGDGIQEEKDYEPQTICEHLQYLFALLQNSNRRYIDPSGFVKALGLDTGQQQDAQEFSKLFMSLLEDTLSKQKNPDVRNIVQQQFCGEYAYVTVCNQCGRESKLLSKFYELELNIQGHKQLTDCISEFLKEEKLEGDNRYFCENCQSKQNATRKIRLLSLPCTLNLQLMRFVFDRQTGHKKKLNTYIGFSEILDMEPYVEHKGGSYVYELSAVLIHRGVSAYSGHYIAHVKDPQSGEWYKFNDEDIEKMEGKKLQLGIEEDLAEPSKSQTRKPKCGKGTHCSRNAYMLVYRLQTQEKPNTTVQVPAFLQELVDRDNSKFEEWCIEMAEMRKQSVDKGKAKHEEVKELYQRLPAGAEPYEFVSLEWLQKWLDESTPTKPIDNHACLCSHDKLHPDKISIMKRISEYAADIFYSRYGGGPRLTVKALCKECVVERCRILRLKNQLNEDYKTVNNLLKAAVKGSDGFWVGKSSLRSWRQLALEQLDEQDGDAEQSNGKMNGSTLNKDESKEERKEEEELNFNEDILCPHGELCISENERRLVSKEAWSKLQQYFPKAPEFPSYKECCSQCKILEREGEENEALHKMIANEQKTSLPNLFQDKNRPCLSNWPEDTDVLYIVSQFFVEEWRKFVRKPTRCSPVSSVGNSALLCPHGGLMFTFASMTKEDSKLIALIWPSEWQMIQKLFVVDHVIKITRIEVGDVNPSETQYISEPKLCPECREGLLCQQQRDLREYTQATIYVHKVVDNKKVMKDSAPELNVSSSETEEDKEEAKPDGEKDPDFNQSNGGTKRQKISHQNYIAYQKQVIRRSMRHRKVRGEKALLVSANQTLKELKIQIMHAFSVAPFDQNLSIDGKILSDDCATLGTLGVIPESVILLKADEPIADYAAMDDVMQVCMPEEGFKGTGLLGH
How it was run: as §1

USP5 = biological target: T4, USP5 (UniProt P45974)
T4 sequence (whole entry): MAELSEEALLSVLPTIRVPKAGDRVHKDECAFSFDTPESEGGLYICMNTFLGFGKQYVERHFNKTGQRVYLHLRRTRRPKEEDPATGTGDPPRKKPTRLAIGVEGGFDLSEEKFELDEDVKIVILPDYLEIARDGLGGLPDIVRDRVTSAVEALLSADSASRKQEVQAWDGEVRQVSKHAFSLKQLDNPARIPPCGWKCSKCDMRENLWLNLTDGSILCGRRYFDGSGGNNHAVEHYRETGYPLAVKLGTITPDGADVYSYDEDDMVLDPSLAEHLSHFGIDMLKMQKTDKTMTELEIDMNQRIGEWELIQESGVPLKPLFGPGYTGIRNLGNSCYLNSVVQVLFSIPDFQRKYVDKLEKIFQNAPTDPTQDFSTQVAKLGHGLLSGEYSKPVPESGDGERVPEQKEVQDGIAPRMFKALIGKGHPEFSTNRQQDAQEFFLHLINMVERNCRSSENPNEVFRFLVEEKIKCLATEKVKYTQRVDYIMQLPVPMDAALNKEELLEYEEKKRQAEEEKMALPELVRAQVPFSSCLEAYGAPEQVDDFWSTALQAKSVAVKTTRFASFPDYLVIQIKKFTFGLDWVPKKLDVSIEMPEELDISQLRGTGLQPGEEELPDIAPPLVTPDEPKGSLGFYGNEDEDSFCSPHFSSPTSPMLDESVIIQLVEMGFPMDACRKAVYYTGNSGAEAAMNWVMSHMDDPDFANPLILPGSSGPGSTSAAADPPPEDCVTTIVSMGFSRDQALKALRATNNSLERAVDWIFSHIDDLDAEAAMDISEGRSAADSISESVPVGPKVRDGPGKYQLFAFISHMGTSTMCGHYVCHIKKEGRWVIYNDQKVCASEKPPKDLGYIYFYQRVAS
How it was run: as §1

USP54 = USP54 (UniProt Q70EL1)
Chain of USP54 (Q70EL1 whole entry): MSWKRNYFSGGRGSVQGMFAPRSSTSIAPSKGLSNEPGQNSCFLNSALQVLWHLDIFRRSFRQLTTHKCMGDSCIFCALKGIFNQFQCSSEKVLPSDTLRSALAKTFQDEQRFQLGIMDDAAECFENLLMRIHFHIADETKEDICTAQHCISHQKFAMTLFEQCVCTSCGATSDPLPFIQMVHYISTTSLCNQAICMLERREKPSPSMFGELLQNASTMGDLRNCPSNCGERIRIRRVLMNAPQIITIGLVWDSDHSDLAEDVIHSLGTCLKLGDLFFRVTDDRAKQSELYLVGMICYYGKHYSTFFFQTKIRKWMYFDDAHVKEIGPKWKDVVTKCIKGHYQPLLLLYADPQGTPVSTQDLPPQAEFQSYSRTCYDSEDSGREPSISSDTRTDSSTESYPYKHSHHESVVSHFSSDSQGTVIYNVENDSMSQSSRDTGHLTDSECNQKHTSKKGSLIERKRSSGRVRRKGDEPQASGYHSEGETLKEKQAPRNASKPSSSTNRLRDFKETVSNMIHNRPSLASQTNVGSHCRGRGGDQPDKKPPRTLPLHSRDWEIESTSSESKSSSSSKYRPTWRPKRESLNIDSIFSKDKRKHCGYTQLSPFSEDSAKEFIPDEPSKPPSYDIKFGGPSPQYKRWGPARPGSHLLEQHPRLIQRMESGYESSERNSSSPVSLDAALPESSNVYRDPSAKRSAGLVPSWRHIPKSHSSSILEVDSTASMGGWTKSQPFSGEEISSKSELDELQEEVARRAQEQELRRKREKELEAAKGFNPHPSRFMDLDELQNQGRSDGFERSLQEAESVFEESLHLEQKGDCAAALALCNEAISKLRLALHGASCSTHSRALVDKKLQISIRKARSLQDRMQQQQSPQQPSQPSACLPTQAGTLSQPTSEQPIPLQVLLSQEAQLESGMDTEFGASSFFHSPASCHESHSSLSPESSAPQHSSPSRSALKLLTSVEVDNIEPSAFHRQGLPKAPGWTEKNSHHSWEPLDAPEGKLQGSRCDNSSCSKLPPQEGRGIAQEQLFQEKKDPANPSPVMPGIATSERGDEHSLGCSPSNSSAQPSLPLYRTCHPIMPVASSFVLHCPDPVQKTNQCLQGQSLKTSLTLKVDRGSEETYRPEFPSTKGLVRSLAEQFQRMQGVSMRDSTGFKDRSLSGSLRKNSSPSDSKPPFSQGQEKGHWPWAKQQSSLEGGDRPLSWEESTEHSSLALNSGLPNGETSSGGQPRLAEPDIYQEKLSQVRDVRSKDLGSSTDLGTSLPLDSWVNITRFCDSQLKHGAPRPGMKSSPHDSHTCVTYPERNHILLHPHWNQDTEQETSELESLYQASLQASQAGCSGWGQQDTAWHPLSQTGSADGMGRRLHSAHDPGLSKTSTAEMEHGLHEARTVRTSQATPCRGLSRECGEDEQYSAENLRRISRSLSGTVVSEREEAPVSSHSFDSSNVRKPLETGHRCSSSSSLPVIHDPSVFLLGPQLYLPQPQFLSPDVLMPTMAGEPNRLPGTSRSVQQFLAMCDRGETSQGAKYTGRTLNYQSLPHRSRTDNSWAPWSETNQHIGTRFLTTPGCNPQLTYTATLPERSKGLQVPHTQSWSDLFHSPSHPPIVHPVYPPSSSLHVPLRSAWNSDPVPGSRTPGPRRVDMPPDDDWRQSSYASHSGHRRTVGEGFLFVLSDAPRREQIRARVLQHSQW
How it was run: as §1

USP7 = USP7 (UniProt Q93009)
Chain of USP7 (Q93009 whole entry, looked up): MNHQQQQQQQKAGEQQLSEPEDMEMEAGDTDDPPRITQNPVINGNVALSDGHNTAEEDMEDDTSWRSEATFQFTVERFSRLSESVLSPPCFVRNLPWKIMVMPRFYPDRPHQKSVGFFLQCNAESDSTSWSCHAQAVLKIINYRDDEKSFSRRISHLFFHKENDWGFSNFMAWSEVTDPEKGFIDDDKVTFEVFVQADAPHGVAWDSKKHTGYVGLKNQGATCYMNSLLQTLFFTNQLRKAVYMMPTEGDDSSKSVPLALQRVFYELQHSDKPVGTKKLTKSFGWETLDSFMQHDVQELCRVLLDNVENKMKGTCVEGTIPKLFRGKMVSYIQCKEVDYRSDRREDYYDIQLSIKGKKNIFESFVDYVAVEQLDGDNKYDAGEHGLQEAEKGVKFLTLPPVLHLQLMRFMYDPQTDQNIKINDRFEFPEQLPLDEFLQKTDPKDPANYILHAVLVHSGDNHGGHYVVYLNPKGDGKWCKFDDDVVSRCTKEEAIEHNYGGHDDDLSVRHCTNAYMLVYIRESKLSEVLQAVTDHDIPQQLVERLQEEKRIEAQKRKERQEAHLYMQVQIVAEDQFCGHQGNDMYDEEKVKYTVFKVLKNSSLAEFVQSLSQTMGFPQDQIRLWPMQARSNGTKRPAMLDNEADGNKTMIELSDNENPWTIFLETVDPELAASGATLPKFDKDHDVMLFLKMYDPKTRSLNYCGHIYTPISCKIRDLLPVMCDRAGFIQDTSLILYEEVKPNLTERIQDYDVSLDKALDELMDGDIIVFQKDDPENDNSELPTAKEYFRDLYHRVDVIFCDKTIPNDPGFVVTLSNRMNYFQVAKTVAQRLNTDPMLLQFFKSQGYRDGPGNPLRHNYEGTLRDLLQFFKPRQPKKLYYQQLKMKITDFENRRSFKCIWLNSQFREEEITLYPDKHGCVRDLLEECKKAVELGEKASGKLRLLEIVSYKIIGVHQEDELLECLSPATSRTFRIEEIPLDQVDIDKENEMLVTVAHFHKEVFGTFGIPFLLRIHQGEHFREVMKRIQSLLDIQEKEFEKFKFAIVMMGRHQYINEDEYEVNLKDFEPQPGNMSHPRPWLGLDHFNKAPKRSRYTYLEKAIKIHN
How it was run: as §1

USP8 = biological target: T5, USP8 (UniProt P40818)
T5 sequence (whole entry): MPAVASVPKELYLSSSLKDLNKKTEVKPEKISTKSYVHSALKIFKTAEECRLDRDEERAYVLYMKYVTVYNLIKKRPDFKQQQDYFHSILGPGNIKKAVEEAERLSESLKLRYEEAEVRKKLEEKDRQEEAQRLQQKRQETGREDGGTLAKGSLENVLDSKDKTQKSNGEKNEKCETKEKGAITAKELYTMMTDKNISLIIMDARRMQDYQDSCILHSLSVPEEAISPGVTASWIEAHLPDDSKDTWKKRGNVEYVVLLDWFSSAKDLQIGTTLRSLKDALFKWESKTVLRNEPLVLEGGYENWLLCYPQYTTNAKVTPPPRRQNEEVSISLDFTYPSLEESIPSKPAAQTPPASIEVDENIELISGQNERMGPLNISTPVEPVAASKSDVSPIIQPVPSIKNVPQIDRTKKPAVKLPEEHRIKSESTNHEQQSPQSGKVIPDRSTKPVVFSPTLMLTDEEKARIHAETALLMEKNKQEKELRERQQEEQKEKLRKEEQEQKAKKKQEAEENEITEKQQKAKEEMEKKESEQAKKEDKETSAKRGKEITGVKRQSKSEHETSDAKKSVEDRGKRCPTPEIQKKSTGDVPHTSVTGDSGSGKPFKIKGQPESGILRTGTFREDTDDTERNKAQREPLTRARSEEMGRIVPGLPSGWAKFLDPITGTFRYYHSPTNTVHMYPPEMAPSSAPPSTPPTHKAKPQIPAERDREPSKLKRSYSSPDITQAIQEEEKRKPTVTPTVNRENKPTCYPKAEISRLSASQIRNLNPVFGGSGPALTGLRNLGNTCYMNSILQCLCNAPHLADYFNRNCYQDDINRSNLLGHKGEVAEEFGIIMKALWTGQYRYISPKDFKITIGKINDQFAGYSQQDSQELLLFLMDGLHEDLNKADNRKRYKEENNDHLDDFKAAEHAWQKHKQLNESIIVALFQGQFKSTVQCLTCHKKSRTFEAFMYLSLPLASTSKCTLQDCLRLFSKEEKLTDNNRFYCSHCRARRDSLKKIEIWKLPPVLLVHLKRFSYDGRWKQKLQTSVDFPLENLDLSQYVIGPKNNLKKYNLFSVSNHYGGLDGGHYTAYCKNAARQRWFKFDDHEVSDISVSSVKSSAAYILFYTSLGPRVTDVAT
How it was run: as §1

USP9X = USP9X (UniProt Q93008)
How it was run: as §1

UniProt O00487 = biological target: UniProt O00487
Chain of UniProt O00487 (O00487 whole entry): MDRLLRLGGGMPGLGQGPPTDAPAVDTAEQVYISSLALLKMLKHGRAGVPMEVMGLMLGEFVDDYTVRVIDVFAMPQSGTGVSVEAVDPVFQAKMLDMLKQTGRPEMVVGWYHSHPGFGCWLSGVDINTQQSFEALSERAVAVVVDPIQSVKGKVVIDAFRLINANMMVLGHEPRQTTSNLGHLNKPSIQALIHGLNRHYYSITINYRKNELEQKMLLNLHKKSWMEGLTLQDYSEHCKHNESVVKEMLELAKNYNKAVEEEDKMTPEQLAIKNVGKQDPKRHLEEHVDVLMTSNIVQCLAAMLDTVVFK
How it was run: as §1

Measured: log2 ratio of Biotin-Ahx-Ub-VS probe labelling

CC(c1ccccc1)N(C)C(=O)CCl (stereo not given)
inactive: USP42 -0.0241 | USP46 -0.161 | USP47 0.0295 | USP48 -0.407 | USP5 0.359 | USP54 0.0889 | USP7 -0.735 | USP8 -0.0666 | USP9X -0.115 | UniProt O00487 -0.0533
